High-throughput results from PubChem.
COUP-TFII inh: inhibitors of human COUP-TFII (NR2F2) | AID 686940 | inhibition, % at 8.6 µM | P24468 | 370,000 tested, 0.7% active | HEK293T NGFI-A luciferase reporter, luminescence;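 active = inhibition above a per-plate cutoff, mean inhibition of test wells between control levels plus 3 SD, cut at about 38% in these data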;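 note: cells cotransfected with COUP-TFII expression vector driving the NGFI-A reporter; 0% = median of COUP-TF2 test wells and 100% = reporter-only cells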
SRC1 inh: human NCOA1 inhibition. 360,000 tested, 0.12% active. AID 588354. inhibition, % at 3.6 µM. HEK293 GAL4-SRC1 luciferase reporter, luminescence;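 active = inhibition above the campaign mean plus 3 SD, with each screening campaign given its own cutoff, cut at about 60% in these data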;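 note: 0% = DMSO treated cells and 100% = gossypol at 36 µM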
GalR3 antag: blocks the human galanin receptor 3 | inhibition, % at 3 µM | 360,000 tested, 0.44% active | HEK293 GalR3-CNG cAMP membrane potential fluorescence; galR3 body fused to GalR1 C-terminus | AID 651719;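 active = inhibition above the screen-wide average plus 3 SD, cut at about 13% in these data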;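 note: forskolin and galanin both at EC90 stimulate the cells; cAMP rise reported by CNG channel membrane potential dye signal; 0% = forskolin plus galanin with DMSO and 100% = forskolin alone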
NCOA3 inh: inhibitors of human steroid receptor coactivator 3 (SRC3); Q9Y6Q9; HEK293 GAL4-SRC3 luciferase reporter, luminescence; inhibition, % at 3.6 µM; 360,000 tested, 0.17% active;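 active = inhibition above a per-campaign cutoff, the mean of all compounds plus 3 SD, cut at about 60% in these data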;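 note: 0% = DMSO-treated cells and 100% = gossypol-treated cells at 36 µM; higher means less SRC3-driven luciferase light from the GAL4 reporter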
SRC2 inh: inhibits human steroid receptor coactivator 2; Q15596; HEK293 GAL4-SRC2 luciferase reporter, luminescence; inhibition, % at 9 µM; 370,000 tested, 0.17% active;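 active = inhibition above the mean inhibition of all tested compounds plus 3 SD, set per campaign, cut at about 52% in these data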;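 note: 0% = DMSO treated cells and 100% = cells given Gossypol at 36 µM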
LRH-1 inv ag: suppresses constitutive activity of human LRH-1. O00482. HEK293T StAR-luciferase reporter, LRH-1 transfected, 24 h. inhibition, % at 3.6 µM. 360,000 tested, 0.13% active. AID 602396;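 active = inhibition above the mean inhibition of all tested compounds plus 3 SD, cut at about 73% in these data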;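 note: 0% = DMSO wells and 100% = reporter-only cells lacking LRH-1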
Target sequence (O00482 whole entry, looked up): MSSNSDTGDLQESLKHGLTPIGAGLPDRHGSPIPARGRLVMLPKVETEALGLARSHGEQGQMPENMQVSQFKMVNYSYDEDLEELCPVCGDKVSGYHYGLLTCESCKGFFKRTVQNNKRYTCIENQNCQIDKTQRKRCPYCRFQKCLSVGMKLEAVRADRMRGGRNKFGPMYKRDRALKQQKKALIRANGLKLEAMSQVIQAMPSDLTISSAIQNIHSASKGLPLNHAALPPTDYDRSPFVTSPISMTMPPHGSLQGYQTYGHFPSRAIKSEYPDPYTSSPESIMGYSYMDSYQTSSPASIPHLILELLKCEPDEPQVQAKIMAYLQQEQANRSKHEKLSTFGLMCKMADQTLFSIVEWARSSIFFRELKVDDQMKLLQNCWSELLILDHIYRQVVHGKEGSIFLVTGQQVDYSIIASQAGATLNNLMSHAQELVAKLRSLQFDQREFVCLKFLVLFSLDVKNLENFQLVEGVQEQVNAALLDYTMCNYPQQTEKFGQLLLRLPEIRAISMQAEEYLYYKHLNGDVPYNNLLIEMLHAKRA
GalR3 antag conf: GalR3 (human) antagonism, confirmation; shares compounds with GalR3 antag; HEK293 GalR3 CNG cAMP biosensor, membrane potential fluorescence; galR3 fused to GalR1 carboxy tail; challenged with forskolin and galanin at EC90; inhibition, % at 3 µM; 1,600 tested, 59% active; AID 652245;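 active = inhibition above the primary screen's cutoff, the mean inhibition of all screened compounds plus 3 SD, cut at about 13% in these data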;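 note: 0% = forskolin plus galanin and 100% = forskolin alone with DMSO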
CNG parental: counter-screen for GalR3 antagonists: nonspecific agonists in parental HEK-CNG cells. shares compounds with GalR3 antag. HEK293-CNG parental cells, cAMP membrane potential fluorescence; normalised: DMSO wells 0%, forskolin wells 100%. activation, % at 3 µM. 1,600 tested, 10% active; in the data active = activation above about 1.3%
VP16 Luc counter: inhibits VP16 reporter, flagging COUP-TFII antagonist hits. HEK293 Gal4-VP16 luciferase reporter, luminescence. 2,500 tested, 25% active. inhibition, % at 8.5 µM. shares compounds with COUP-TFII inh. AID 687007; in the data active = inhibition above about 13%
COUP-TFII conf: confirmation of human COUP-TFII (NR2F2) inhibitors. inhibition, % at 8.5 µM. 2,500 tested, 45% active. shares compounds with COUP-TFII inh. AID 687008. HEK293 NGFI-A luciferase reporter, luminescence;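 active = mean inhibition over three repeats above a set limit taken from the earlier primary screen, cut at about 38% in these data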;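 note: 100% = cells given the luciferase reporter alone without the COUP-TF2 vector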
* marks the source's active call; other numbers are inactive results. An excerpt weighted towards active compounds, which were near 1.1% of everything screened.

Results for Cc1cc(C)cc(C(=O)OCCN2CCN(C3CN(Cc4cn(Cc5ccc([N+](=O)[O-])cc5)nn4)S(=O)(=O)C3)CC2)c1 (stereo not drawn) ?
COUP-TFII inh: 23; SRC2 inh: 14

Results for O=C(Nc1ccc(S(=O)(=O)Nc2ccc(F)cc2)cc1)c1ccc(CN2CCOCC2)cc1 ?
COUP-TFII inh: 73*; SRC1 inh: 24; GalR3 antag: 67*; NCOA3 inh: 33; SRC2 inh: 32; LRH-1 inv ag: 35; GalR3 antag conf: 109*; CNG parental: -1; VP16 Luc counter: 9; COUP-TFII conf: 62*

How did O=C(NCc1ccc(F)cc1)C(c1ccccc1)c1ccccc1 do in these assays?
COUP-TFII inh: -2; SRC1 inh: -45; GalR3 antag: -12; NCOA3 inh: 7; SRC2 inh: 7; LRH-1 inv ag: 3

Results for CCn1c(C)c(C(C)=O)c(N2CCN(C(c3ccccc3)c3ccccc3)CC2)nc1=S ?
COUP-TFII inh: -3; SRC1 inh: 0; GalR3 antag: 4; NCOA3 inh: 24; SRC2 inh: -11; LRH-1 inv ag: 8

What do the screens show for `C#Cc1ccc(NC(=O)C2(C)CCN2C(=O)Cc2ccc(C(C)C)cc2)cc1` (stereo not drawn)?
COUP-TFII inh: 57*; SRC1 inh: 24; GalR3 antag: 84*; NCOA3 inh: 10; SRC2 inh: 19; LRH-1 inv ag: 32; GalR3 antag conf: 92*; CNG parental: 0; VP16 Luc counter: 6; COUP-TFII conf: 47*

How did COC(=O)c1cn(NC(=O)C2CCC(C)CC2)c(=O)c2ccccc12 (stereo not drawn) do in these assays?
COUP-TFII inh: -20; SRC1 inh: -3; GalR3 antag: 1; NCOA3 inh: 9; SRC2 inh: -20; LRH-1 inv ag: -9

What do the screens show for `Cc1ccc(NC(=O)CSc2nn(-c3ccccc3)c(=S)s2)cc1S(=O)(=O)N(C)C`?
COUP-TFII inh: 68*; SRC1 inh: 0; GalR3 antag: 72*; NCOA3 inh: 18; SRC2 inh: 27; LRH-1 inv ag: 29; GalR3 antag conf: 93*; CNG parental: 0; VP16 Luc counter: 2; COUP-TFII conf: 63*

Results for CCc1ccc(CN(C)C(=O)c2cc(COc3cccc4cnccc34)on2)cc1 ?
COUP-TFII inh: 66*; SRC1 inh: 14; GalR3 antag: 14*; NCOA3 inh: 34; SRC2 inh: 18; LRH-1 inv ag: 37; GalR3 antag conf: 84*; CNG parental: 1; VP16 Luc counter: -7; COUP-TFII conf: 57*

What do the screens show for `C=CCNc1ncnc2c1cnn2-c1ccc(C)cc1C`?
COUP-TFII inh: -20; SRC1 inh: -26; GalR3 antag: -1; NCOA3 inh: -49; SRC2 inh: 3; LRH-1 inv ag: -8

Results for Cc1cc(S(=O)(=O)c2ccc(Cl)cc2)nc(S(=O)(=O)c2ccc(Cl)cc2)c1C#N ?
COUP-TFII inh: 45*; SRC1 inh: -114; GalR3 antag: 16*; NCOA3 inh: -11; SRC2 inh: 15; LRH-1 inv ag: -7; GalR3 antag conf: 11; CNG parental: 0; VP16 Luc counter: 56*; COUP-TFII conf: 62*

Results for CCCCCCCn1ccc(=N)cc1 ?
COUP-TFII inh: 80*; SRC1 inh: 23; GalR3 antag: 16*; NCOA3 inh: 24; SRC2 inh: 3; LRH-1 inv ag: 79*; GalR3 antag conf: 33*; CNG parental: 0; VP16 Luc counter: 24*; COUP-TFII conf: 77*

How did CCOC(=O)[C@@]12CN(C(=O)OC(C)(C)C)CC=C1N(Cc1ccc(OC)cc1)C(=O)[C@H]2CC(=O)NCC1CCCCC1 do in these assays?
COUP-TFII inh: 13; SRC2 inh: -2

Results for Cc1cc(C)c(CN2CCN(C(=O)Cn3cnc4c(OCc5ccccc5)ncnc43)CC2)c(C)c1 ?
COUP-TFII inh: 63*; SRC1 inh: 26; GalR3 antag: 98*; NCOA3 inh: 25; SRC2 inh: 22; LRH-1 inv ag: 32; GalR3 antag conf: 106*; CNG parental: -1; VP16 Luc counter: -5; COUP-TFII conf: 64*

How did CN(Cc1ccccc1)c1ncnc2sccc12 do in these assays?
COUP-TFII inh: 21; SRC1 inh: -2; GalR3 antag: -2; NCOA3 inh: 16; SRC2 inh: 23; LRH-1 inv ag: 12

How did Cc1ccccc1OCCCCn1cnc2ccccc21 do in these assays?
COUP-TFII inh: 39*; SRC1 inh: 12; GalR3 antag: 77*; NCOA3 inh: -11; SRC2 inh: 7; LRH-1 inv ag: 20; GalR3 antag conf: 19*; CNG parental: -1; VP16 Luc counter: -16; COUP-TFII conf: 17

What do the screens show for `O=C(C[n+]1ccc(C(=O)NCc2ccccc2)cc1)c1ccc2c(c1)OCCO2`?
COUP-TFII inh: -12; SRC1 inh: 10; GalR3 antag: -3; NCOA3 inh: 4; SRC2 inh: 11; LRH-1 inv ag: 22

How did CCC(=O)OCCNc1cc(Sc2nc3ccccc3s2)c2nonc2c1[N+](=O)[O-] do in these assays?
COUP-TFII inh: -5; SRC1 inh: -16; GalR3 antag: -3; NCOA3 inh: -5; SRC2 inh: -10; LRH-1 inv ag: 0

Results for O=C(OCCN1C(=O)c2cccc3c(N4CCOCC4)ccc(c23)C1=O)c1ccccc1Cl ?
COUP-TFII inh: 66*; SRC1 inh: 15; GalR3 antag: 15*; NCOA3 inh: 22; SRC2 inh: 25; LRH-1 inv ag: 8; GalR3 antag conf: 74*; CNG parental: 2.9*; VP16 Luc counter: -4; COUP-TFII conf: 23

How did CN(C)CCCNS(=O)(=O)c1ccc(N2CCN(Cc3ccc4c(c3)OCO4)CC2)c([N+](=O)[O-])c1 do in these assays?
COUP-TFII inh: 40*; SRC1 inh: 0; GalR3 antag: 57*; NCOA3 inh: 12; SRC2 inh: 9; LRH-1 inv ag: 7; GalR3 antag conf: 95*; CNG parental: 0; VP16 Luc counter: 1; COUP-TFII conf: 9

How did COc1ccc(S(=O)(=O)Nc2ccc3c(c2)C(=O)N([C@H](C)CO)C[C@H](C)[C@@H](CN(C)C(=O)Nc2ccc(C(F)(F)F)cc2)OCCCC[C@H](C)O3)cc1 do in these assays?
COUP-TFII inh: 12; SRC1 inh: -3; GalR3 antag: -2; NCOA3 inh: -10; SRC2 inh: -4; LRH-1 inv ag: -3

How did CCCN1CCN(C(=O)c2cc(COc3ccc4ncccc4c3)on2)CC1 do in these assays?
COUP-TFII inh: 31; SRC1 inh: 21; GalR3 antag: -10; NCOA3 inh: 14; SRC2 inh: 16; LRH-1 inv ag: 10
